Results on one sequence are retold here after publication PMC7862700, “An all-to-all approach to the identification of sequence-specific readers for epigenetic DNA modifications on cytosine”.

Common to all, as to experiment: DAPPL (digital affinity profiling via proximity ligation, sequencing); 10 mM Tris-HCl pH 7.5, 50 mM NaCl, 1 mM DTT, 4% glycerol, room temperature, 30 min; GST-TFs on glutathione beads, 16-mer random dsDNA library, 0.1% formaldehyde crosslink after washing; high values mean tight binding
For one assay, the target named is T1, FLI1 (Homo sapiens, UniProt Q01543 1-452).
T1 sequence: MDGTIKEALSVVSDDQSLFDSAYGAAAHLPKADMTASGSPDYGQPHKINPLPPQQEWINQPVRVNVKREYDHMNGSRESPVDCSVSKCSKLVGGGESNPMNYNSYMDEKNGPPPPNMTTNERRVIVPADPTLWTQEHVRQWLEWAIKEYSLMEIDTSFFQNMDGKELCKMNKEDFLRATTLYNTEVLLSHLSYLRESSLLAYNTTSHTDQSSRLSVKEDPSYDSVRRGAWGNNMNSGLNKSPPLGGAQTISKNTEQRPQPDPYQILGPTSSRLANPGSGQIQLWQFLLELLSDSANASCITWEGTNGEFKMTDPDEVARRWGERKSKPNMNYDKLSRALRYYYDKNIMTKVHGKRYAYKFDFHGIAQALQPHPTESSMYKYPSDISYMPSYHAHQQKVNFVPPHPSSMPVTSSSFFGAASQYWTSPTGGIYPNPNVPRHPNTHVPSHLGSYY
The note with it: protein: recombinant; tags: N-terminal GST; dsDNA, one strand shown. Summed up:
(§1)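 Pools were built from human transcription factors expressed in yeast as GST fusions, captured on glutathione beads and DNA-barcoded, along with a tag-only sample. Incubation with 200 nmole of a 16-mer random double-stranded DNA library lasted 30 min at room temperature in Tris/NaCl/DTT/glycerol buffer, and was followed by washing, 0.1% formaldehyde crosslinking, proximity ligation, PCR amplification and Illumina NextSeq500 sequencing. Binding signal is the quotient of each hexamer's read frequency for a factor and its frequency for the tag-only sample.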

A further assay concerns the target T2, ELK1 (Homo sapiens, UniProt P19419 1-428).
T2 sequence: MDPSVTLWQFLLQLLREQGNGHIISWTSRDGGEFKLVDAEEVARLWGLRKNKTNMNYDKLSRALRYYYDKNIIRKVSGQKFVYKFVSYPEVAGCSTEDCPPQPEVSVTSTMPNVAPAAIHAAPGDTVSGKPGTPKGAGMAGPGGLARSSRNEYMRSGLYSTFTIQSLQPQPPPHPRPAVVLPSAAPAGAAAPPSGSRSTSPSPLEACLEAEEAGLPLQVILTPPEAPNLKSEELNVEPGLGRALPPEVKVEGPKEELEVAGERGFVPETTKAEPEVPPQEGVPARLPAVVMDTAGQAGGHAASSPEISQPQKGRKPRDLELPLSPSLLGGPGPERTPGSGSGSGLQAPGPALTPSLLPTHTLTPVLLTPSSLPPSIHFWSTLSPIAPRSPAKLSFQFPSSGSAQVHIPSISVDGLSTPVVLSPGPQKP
The settings on record: protein: recombinant; tags: N-terminal GST; dsDNA, one strand shown. Put shortly:
as §1

The target in a further assay is T3, GABPA (Homo sapiens, UniProt Q06546 1-454).
T3 sequence: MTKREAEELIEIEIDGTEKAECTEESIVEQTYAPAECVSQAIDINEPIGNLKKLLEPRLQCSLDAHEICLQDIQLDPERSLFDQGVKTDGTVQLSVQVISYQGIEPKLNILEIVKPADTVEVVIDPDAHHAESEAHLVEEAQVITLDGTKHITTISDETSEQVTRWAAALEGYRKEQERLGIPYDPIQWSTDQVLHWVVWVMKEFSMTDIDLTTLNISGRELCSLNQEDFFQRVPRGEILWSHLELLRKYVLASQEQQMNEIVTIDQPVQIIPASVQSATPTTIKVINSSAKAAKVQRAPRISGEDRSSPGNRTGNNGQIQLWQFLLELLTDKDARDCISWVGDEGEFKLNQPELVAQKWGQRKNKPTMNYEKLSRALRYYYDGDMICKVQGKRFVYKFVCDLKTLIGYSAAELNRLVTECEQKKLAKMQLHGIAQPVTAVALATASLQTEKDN
The note with it: protein: recombinant; tags: N-terminal GST; dsDNA, one strand shown. Summed up: as §1

In the next assay the target is T4, ERG (Homo sapiens, UniProt P11308 1-479).
T4 sequence: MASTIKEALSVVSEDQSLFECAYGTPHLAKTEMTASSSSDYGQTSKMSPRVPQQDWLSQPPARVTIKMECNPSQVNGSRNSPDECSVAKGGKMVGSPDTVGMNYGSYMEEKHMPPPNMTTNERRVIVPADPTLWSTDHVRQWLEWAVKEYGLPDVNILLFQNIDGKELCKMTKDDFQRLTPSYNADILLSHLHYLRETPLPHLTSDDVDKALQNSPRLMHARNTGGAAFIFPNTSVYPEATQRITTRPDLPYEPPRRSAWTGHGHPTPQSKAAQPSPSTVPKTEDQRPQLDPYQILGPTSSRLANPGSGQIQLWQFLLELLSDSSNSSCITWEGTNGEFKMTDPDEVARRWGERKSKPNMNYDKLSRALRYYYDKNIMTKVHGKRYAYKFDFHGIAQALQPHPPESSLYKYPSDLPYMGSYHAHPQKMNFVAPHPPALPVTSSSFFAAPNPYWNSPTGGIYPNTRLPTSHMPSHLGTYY
The settings on record: protein: recombinant; tags: N-terminal GST; dsDNA, one strand shown. Summed up: as §1

The target of the next assay is ELF1 (Homo sapiens, UniProt P32519 1-619). The note with it: protein: recombinant; tags: N-terminal GST; dsDNA, one strand shown. Summed up: as §1
ELF1, sequence (P32519 whole entry): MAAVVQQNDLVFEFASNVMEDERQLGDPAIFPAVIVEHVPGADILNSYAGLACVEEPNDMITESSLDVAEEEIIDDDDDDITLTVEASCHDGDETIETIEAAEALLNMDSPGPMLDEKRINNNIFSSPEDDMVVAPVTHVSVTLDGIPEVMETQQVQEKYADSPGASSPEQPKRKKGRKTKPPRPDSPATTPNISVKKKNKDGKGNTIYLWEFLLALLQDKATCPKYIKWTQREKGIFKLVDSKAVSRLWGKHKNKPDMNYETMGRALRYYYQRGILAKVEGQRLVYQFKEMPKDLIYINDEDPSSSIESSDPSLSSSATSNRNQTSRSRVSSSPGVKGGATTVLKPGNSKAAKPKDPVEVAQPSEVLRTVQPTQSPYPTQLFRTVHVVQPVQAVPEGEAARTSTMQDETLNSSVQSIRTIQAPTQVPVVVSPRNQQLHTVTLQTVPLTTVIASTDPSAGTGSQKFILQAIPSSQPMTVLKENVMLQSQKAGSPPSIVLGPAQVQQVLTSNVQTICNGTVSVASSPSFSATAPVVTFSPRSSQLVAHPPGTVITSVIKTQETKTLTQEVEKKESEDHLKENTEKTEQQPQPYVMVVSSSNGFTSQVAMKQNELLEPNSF
The target of the next assay is T5, EHF (Homo sapiens, UniProt Q9NZC4 1-300).
T5 sequence: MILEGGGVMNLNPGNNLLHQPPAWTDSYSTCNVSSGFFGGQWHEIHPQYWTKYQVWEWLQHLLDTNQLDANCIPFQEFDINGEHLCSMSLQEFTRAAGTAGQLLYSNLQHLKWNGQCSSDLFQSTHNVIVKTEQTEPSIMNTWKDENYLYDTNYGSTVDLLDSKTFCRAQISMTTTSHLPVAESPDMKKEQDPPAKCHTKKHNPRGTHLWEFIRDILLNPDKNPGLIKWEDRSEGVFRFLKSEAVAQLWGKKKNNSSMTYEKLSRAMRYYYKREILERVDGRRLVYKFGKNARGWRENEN
The settings on record: protein: recombinant; tags: N-terminal GST; dsDNA, one strand shown. Put shortly:
as §1

A further assay addresses SPI1 (Homo sapiens, UniProt P17947 1-270). The note with it: protein: recombinant; tags: N-terminal GST; dsDNA, one strand shown. Put shortly: as §1
The target of a further assay is SPIB (Homo sapiens, UniProt Q01892 1-262). The settings on record: protein: recombinant; tags: N-terminal GST; dsDNA, one strand shown. Summed up:
as §1

A further assay concerns the target T6, ELK3 (Homo sapiens, UniProt P41970 1-407).
T6 sequence: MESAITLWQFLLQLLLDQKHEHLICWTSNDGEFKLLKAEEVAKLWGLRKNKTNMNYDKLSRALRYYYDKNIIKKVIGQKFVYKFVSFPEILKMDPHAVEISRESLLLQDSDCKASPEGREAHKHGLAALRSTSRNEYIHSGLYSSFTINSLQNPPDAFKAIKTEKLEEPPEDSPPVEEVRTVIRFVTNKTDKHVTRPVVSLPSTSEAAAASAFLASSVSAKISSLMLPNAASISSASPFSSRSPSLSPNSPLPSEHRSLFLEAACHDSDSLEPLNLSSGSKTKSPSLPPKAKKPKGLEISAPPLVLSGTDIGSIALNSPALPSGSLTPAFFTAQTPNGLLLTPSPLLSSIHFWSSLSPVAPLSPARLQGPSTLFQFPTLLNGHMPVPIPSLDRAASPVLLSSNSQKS
The note with it: protein: recombinant; tags: N-terminal GST; dsDNA, one strand shown. Put shortly: as §1

The next assay concerns the target T7, FEV (Homo sapiens, UniProt Q99581 1-238).
T7 sequence: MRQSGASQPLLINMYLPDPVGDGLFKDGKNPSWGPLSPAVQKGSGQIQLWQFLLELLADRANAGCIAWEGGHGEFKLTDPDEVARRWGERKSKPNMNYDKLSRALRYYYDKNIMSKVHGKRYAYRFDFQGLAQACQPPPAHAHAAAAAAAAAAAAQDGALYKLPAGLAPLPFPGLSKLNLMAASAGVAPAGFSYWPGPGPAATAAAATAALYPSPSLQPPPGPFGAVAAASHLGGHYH
The settings on record: protein: recombinant; tags: N-terminal GST; dsDNA, one strand shown. Summed up:
as §1

The next assay deals with ETV5 (Homo sapiens, UniProt P41161 1-510). The settings on record: protein: recombinant; tags: N-terminal GST; dsDNA, one strand shown. Summed up:
as §1

A further assay has as its target HSF1 (Homo sapiens, UniProt Q00613 1-529). The note with it: protein: recombinant; tags: N-terminal GST; chain copies: 3; dsDNA, one strand shown. Summed up:
as §1

The next assay deals with T8, SPIC (Homo sapiens, UniProt Q8N5J4 1-248).
T8 sequence: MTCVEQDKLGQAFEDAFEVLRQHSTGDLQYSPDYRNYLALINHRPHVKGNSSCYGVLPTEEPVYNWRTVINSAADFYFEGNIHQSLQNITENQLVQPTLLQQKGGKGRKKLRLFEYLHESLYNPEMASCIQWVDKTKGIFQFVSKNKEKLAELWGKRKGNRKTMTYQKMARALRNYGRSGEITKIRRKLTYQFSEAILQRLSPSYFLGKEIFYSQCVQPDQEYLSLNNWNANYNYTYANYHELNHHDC
The note with it: protein: recombinant; tags: N-terminal GST; dsDNA, one strand shown. Summed up:
as §1

Another assay deals with ELF4 (Homo sapiens, UniProt Q99607 1-663). The note with it: protein: recombinant; tags: N-terminal GST; dsDNA, one strand shown. Summed up:
as §1

Another assay concerns the target T9, ELK4 (Homo sapiens, UniProt P28324-2 1-405).
T9 sequence: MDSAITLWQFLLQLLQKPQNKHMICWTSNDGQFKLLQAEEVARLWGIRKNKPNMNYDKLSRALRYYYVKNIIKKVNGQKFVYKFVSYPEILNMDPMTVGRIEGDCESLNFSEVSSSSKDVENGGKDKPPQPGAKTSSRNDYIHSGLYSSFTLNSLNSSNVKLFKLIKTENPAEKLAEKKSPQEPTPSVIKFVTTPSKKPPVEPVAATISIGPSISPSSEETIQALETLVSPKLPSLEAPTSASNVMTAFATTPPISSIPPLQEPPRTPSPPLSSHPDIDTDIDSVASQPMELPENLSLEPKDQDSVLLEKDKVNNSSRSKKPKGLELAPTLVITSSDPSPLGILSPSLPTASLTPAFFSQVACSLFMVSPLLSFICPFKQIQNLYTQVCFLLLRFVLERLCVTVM
The note with it: protein: recombinant; tags: N-terminal GST; dsDNA, one strand shown. Summed up: as §1

A further assay has as its target T10, ETV2 (Homo sapiens, UniProt O00321 1-342).
T10 sequence: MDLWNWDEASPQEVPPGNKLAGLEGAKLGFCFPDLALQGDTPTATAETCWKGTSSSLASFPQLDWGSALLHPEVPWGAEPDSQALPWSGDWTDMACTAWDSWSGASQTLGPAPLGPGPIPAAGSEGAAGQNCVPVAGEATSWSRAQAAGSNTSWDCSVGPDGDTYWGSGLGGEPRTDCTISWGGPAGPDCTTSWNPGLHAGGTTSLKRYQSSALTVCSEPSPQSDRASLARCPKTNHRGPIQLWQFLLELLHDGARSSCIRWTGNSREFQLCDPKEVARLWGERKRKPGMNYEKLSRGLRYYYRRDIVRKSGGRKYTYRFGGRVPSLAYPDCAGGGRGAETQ
The note with it: protein: recombinant; tags: N-terminal GST; dsDNA, one strand shown. Put shortly:
as §1

Another assay addresses T11, ELF3 (Homo sapiens, UniProt P78545 1-371).
T11 sequence: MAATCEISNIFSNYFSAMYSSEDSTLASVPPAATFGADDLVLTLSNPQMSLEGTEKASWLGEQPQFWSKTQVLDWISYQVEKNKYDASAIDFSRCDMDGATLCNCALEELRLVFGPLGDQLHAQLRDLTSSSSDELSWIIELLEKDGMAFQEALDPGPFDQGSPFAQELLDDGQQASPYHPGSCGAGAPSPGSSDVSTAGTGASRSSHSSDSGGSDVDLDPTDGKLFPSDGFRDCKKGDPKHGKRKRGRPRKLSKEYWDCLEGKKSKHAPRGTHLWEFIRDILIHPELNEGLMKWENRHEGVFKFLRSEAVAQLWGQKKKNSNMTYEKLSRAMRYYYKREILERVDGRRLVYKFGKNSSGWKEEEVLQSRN
The settings on record: protein: recombinant; tags: N-terminal GST; dsDNA, one strand shown. Put shortly: as §1

The target in a further assay is CRX (Homo sapiens, UniProt O43186 1-299). The settings on record: protein: recombinant; tags: N-terminal GST; dsDNA, one strand shown. Summed up: as §1
CRX, sequence (O43186 whole entry): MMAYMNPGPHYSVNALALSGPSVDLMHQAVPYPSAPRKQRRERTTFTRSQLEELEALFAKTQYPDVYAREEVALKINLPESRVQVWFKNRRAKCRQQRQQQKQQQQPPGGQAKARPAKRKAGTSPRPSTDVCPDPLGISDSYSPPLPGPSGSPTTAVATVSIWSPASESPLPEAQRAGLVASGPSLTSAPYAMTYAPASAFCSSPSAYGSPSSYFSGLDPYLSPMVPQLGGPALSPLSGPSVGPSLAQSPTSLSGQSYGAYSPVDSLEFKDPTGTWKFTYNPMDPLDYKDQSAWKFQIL
For another assay, the target named is ETV1 (Homo sapiens, UniProt P50549 1-477). The settings on record: protein: recombinant; tags: N-terminal GST; dsDNA, one strand shown. Put shortly: as §1
ETV1, sequence (P50549 whole entry): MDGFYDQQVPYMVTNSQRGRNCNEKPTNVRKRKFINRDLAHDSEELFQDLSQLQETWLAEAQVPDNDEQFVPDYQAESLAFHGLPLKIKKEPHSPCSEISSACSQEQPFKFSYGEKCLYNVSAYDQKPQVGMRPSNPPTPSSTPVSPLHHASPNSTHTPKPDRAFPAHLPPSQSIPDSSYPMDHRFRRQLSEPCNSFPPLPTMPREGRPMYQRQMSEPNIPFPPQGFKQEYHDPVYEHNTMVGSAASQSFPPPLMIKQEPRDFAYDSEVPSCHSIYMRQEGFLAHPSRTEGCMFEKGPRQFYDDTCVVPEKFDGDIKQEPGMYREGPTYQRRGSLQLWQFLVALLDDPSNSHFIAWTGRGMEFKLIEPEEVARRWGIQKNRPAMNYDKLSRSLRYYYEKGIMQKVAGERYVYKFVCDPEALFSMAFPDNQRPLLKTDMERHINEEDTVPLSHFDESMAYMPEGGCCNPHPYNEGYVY

HSF1, sequence (Q00613 whole entry): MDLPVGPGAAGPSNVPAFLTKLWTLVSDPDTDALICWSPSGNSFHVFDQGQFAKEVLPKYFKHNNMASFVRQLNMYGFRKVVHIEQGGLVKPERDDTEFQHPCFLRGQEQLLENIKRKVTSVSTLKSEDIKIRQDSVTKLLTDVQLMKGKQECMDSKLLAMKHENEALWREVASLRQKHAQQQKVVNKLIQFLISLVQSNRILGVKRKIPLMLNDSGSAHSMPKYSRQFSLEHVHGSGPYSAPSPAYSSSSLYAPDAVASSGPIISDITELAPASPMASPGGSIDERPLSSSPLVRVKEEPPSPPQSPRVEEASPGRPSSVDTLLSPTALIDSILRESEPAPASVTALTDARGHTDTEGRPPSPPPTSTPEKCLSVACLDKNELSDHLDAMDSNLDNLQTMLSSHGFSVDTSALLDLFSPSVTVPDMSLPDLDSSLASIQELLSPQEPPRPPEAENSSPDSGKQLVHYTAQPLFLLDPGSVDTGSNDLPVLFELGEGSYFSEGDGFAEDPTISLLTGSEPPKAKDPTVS
ELF4, sequence (Q99607 whole entry): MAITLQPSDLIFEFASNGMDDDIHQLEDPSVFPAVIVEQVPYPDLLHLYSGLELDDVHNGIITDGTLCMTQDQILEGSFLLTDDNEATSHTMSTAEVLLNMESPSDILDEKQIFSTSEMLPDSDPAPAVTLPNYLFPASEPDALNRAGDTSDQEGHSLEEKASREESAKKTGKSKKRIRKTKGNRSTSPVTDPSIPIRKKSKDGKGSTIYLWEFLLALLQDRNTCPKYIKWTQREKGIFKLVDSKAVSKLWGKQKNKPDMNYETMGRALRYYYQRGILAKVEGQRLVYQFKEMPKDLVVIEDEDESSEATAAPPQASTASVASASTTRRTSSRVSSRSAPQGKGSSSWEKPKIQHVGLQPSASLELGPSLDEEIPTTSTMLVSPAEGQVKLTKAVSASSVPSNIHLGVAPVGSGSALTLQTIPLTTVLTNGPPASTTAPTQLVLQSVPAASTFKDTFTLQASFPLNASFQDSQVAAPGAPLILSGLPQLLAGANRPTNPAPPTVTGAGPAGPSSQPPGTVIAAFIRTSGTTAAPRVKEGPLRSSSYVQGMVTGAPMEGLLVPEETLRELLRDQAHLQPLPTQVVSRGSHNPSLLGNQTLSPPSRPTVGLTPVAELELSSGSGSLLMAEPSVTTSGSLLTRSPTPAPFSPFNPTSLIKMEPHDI
SPIB, sequence (Q01892 whole entry): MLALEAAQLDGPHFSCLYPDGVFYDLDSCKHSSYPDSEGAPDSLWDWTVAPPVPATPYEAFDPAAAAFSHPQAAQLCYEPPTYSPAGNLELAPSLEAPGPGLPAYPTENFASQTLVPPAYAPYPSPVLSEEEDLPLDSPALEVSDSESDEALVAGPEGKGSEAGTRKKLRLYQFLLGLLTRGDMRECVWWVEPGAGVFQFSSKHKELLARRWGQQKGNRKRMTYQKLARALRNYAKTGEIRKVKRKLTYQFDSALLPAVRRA
ETV5, sequence (P41161 whole entry): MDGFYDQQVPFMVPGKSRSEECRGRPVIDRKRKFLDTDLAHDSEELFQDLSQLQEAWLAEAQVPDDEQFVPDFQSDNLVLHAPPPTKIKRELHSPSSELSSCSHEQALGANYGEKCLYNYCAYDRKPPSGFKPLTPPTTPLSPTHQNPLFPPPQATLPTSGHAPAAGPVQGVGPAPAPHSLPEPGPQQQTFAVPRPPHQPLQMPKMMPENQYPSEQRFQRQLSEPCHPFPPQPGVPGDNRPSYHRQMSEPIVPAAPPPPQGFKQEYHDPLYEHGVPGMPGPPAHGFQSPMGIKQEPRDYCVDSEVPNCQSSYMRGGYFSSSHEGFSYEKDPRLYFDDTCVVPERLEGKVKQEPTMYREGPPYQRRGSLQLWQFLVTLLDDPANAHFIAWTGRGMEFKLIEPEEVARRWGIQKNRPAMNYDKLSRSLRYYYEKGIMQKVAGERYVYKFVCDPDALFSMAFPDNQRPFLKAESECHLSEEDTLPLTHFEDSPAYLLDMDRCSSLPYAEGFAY

TTATTC: the binding signal is 1.48 fold enrichment (6-mer frequency, TF over GST control) with FLI1; 1.41 fold enrichment (6-mer frequency, TF over GST control) in the assay with ELK1; 1.38 fold enrichment (6-mer frequency, TF over GST control) with GABPA; 1.34 fold enrichment (6-mer frequency, TF over GST control) in the assay with ERG; 1.3 fold enrichment (6-mer frequency, TF over GST control) with ELF1; 1.29 fold enrichment (6-mer frequency, TF over GST control) in the assay with EHF. The binding signal is 1.33 fold enrichment (6-mer frequency, TF over GST control) with SPI1; 1.39 fold enrichment (6-mer frequency, TF over GST control) in the assay with SPIB; 1.45 fold enrichment (6-mer frequency, TF over GST control) with ELK3; 1.39 fold enrichment (6-mer frequency, TF over GST control) with FEV; 1.33 fold enrichment (6-mer frequency, TF over GST control) with ETV5; 2.13 fold enrichment (6-mer frequency, TF over GST control) with HSF1. Moreover, the binding signal was 1.45 fold enrichment (6-mer frequency, TF over GST control) with SPIC; 1.41 fold enrichment (6-mer frequency, TF over GST control) in the assay with ELF4; 1.31 fold enrichment (6-mer frequency, TF over GST control) with ELK4; 1.54 fold enrichment (6-mer frequency, TF over GST control) with ETV2; 1.24 fold enrichment (6-mer frequency, TF over GST control) with ELF3; 2.37 fold enrichment (6-mer frequency, TF over GST control) with CRX. Besides, in the assay with ETV1, the binding signal was 1.36 fold enrichment (6-mer frequency, TF over GST control).
